Test results: PubChem BioAssay AID1159580 (chemical genetic matrix, 2015)
Values joined by “and” are separate entries in the source; they are usually repeats but may differ in a detail not shown here. Identical values can stand only once. The whole screen tested about 5,500 compounds, of which about 2,000 (36%) were called active. Not shown: some 18% with an inconclusive outcome. Rule as the data show it: active = normalized growth mostly below about 0.91 (no sharp cut-off); inconclusive = no clear call, values can overlap the other calls; inactive = mostly above about 0.92. Some of the results follow.

Test: chemical genetic growth profiling, strain panel (AID 1159580);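 also: tested at 20 µM; growth read once vehicle control cultures reached saturation at 30 °C; 1 = growth at the plate median or of vehicle wells; lower values mean less growth of the strain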
Settings: S. cerevisiae deletion strains, growth OD

Measured: normalized growth

NC1(C(=O)O)CCCC1
inactive: locus YAL013W, strain DEP1, stronger effect = lower value 1 | locus YAL021C, strain ccr4, stronger effect = lower value 1.01 | locus YAL026C, strain drs2, stronger effect = lower value 1.02 | locus YAL030W, strain snc1, stronger effect = lower value 1.02 | locus YBL061C, strain skt5, stronger effect = lower value 1.01 | locus YBR009C, strain hhf1, stronger effect = lower value 1 | locus YBR021W, strain FUR4, stronger effect = lower value 0.989 | locus YBR023C, strain chs3, stronger effect = lower value 1.02 | locus YBR171W, strain sec66, stronger effect = lower value 1.03 | locus YBR229C, strain ROT2, stronger effect = lower value 1.01 | locus YBR231C, strain swc5, stronger effect = lower value 1.02 | locus YBR279W, strain paf1, stronger effect = lower value 1.01 | locus YCL011C, strain gbp2, stronger effect = lower value 1.02 | locus YCL016C, strain dcc1, stronger effect = lower value 1.01 | locus YCL029C, strain bik1, stronger effect = lower value 1.02 | locus YCL061C, strain MRC1, stronger effect = lower value 1.02 | locus YCL069W, strain vba3, stronger effect = lower value 1.02 | locus YCR088W, strain abp1, stronger effect = lower value 1.02 | locus YDL005C, strain med2, stronger effect = lower value 1.01 | locus YDL035C, strain GPR1, stronger effect = lower value 1.01 | locus YDL040C, strain nat1, stronger effect = lower value 1.01 | locus YDL074C, strain BRE1, stronger effect = lower value 1.02 | locus YDL101C, strain DUN1, stronger effect = lower value 1 | locus YDL134C, strain PPH21, stronger effect = lower value 0.998 | locus YDL185W, strain tfp1, stronger effect = lower value 0.989 | locus YDL192W, strain arf1, stronger effect = lower value 0.998 | locus YDR001C, strain nth1, stronger effect = lower value 1.02 | locus YDR069C, strain doa4, stronger effect = lower value 1.03 | locus YDR101C, strain arx1, stronger effect = lower value 1.01 | locus YDR137W, strain rgp1, stronger effect = lower value 1 | locus YDR150W, strain NUM1, stronger effect = lower value 1.01 | locus YDR159W, strain sac3, stronger effect = lower value 0.995 | locus YDR162C, strain NBP2, stronger effect = lower value 1.01 | locus YDR195W, strain ref2 1.03 | locus YDR297W, strain sur2, stronger effect = lower value 1.01 | locus YDR318W, strain mcm21, stronger effect = lower value 0.996 | locus YDR334W, strain swr1, stronger effect = lower value 1.01 | locus YDR335W, strain msn5, stronger effect = lower value 1.01 | locus YDR388W, stronger effect = lower value 0.998 | locus YDR392W, strain spt3, stronger effect = lower value 1.01 | locus YDR502C, strain sam2, stronger effect = lower value 0.99 | locus YEL003W, strain gim4, stronger effect = lower value 1.02 | locus YEL037C, strain rad23, stronger effect = lower value 1.02 | locus YEL061C, strain CIN8 (second series), stronger effect = lower value 1.02 | locus YEL061C, strain CIN8, stronger effect = lower value 1.01 | locus YER015W, strain faa2, stronger effect = lower value 1.02 | locus YER016W, strain bim1, stronger effect = lower value 1.01 | locus YER110C, stronger effect = lower value 1 | locus YER111C, strain swi4, stronger effect = lower value 1.03 | locus YER155C, strain BEM2 (second series), stronger effect = lower value 1.07 | locus YER155C, strain BEM2, stronger effect = lower value 0.997 | locus YER167W, strain BCK2, stronger effect = lower value 1.01 | locus YFR010W, strain ubp6, stronger effect = lower value 1.02 | locus YGL078C, strain dbp3, stronger effect = lower value 0.989 | locus YGL086W, strain mad1, stronger effect = lower value 0.994 | locus YGL167C, strain pmr1, stronger effect = lower value 1.01 | locus YGL173C, strain kem1, stronger effect = lower value 1.02 | locus YGL227W, strain vid30, stronger effect = lower value 1.02 | locus YGL240W, strain doc1, stronger effect = lower value 1.04 | locus YGL248W, strain PDE1, stronger effect = lower value 1.01 | locus YGL253W, strain hxk2, stronger effect = lower value 1.02 | locus YGR135W, strain pre9, stronger effect = lower value 0.998 | locus YGR252W, strain gcn5, stronger effect = lower value 0.935 | locus YHR013C, strain ard1, stronger effect = lower value 1.07 | locus YHR027C, strain rpn1, stronger effect = lower value 1.01 | locus YHR030C, strain SLT2, stronger effect = lower value 1.01 | locus YHR079C, strain IRE1 (second series), stronger effect = lower value 0.996 | locus YHR079C, strain IRE1, stronger effect = lower value 1.04 | locus YHR094C, strain hxt1, stronger effect = lower value 0.998 | locus YHR129C, strain ARP1, stronger effect = lower value 1.01 | locus YHR142W, strain chs7, stronger effect = lower value 1.03 | locus YHR200W, strain rpn10, stronger effect = lower value 0.997 | locus YIL066C, strain RNR3, stronger effect = lower value 1.02 | locus YIL073C, strain SPO22, stronger effect = lower value 1.02 | locus YIL125W, strain kgd1, stronger effect = lower value 1 | locus YIR030C, strain dcg1, stronger effect = lower value 1.01 | locus YJL092W, strain hpr5, stronger effect = lower value 1.03 | locus YJL095W, strain BCK1 (second series), stronger effect = lower value 1.01 | locus YJL095W, strain BCK1, stronger effect = lower value 1.01 and 1.02 | locus YJL115W, strain asf1, stronger effect = lower value 1.03 | locus YJL129C, strain trk1, stronger effect = lower value 1.06 | locus YJL134W, strain LCB3, stronger effect = lower value 1.01 | locus YJL154C, strain vps35, stronger effect = lower value 1.02 | locus YJL164C, strain tpk1, stronger effect = lower value 1.02 | locus YJL166W, strain qcr8, stronger effect = lower value 1.02 | locus YJL168C, strain set2, stronger effect = lower value 0.994 | locus YJL187C, strain SWE1 (second series), stronger effect = lower value 1.01 | locus YJR043C, strain POL32, stronger effect = lower value 1 | locus YJR066W, strain TOR1, stronger effect = lower value 0.975
